According to PubChem BioAssay (NCI):
The panel holds about 83,000 compounds, 20% with a hit somewhere; the sample as a whole holds those more often.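 For each line, cells grew in 96-well plates with the test compound present at a single concentration for 48 hours.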 Values without a mark were called inactive. Active and inactive are the calls of the source.

What follows are compounds tested on OVCAR-4 ovarian (assay: NCI-60 one-dose screen, 48 h (100 = growth as untreated, 0 = no growth, -100 = all killed)). Settings: 10 µM unless noted.
Description: Growth inhibition of the OVCAR-4 human tumor cell line is measured as a screen for anti-cancer activity. Cells are grown in 96 well plates and exposed to the test compound for 48 hours. Compounds are tested at a single concentration, which is 10^-5 M for most compounds. The reported endpoint is percent growth (GI% or GIPRCNT), where numbers from 0 - 100% represent growth inhibition, and numbers from -100% - 0 represent cell death. For example, a value of 40 represents 60% growth inhibition. A value of 0 means no net growth occurred over the course of the experiment. A value of -40 indicates 40% of cells at the beginning of the experiment died by the end of the experiment. A value of -100 means all cells are dead at the end of the experiment.
NCI-60 Human Tumor Cell Lines Screen was performed using the standard one-dose NCI protocol, which is described in more detail at https://dtp.cancer.gov/discovery_development/nci-60/default.htm.
Compounds with GIPRCNT values below 10 were considered active. Activity score was based on GIPRCNT using the following formula: […]
Score is 0 for GIPRCNT values of 100 or above, 50 for GIPRCNT values of 0, and 100 for GIPRCNT values of -100.

Going from `COc1ccc(-c2nnc(COc3ccc(NS(=O)(=O)c4ccc(OC)cc4)cc3F)o2)cc1` to `CCCCNC(=O)NS(=O)(=O)c1ccc(N2N=C(c3ccc(C)cc3C)CC2c2ccc(OC)cc2)cc1` (stereo not given), the growth rises from 57.3% to 68.4%.

Going from `CCCn1c(=S)sc2c(Cl)nc(C)nc21` to `CCCCCCc1nc2c(c(C)nn2-c2ccccc2)c2c1CCCCC2`, the growth rises from 85.5% to 115%.

Compared with `CCn1cc(C2NC(=O)c3cc(F)ccc3N2)c2cccc(Cl)c21` (stereo not given), `O=c1[nH]c(-c2cn(-c3ccc(Cl)cc3)nn2)nc2ccccc12` is lower in growth: 39.4% for the first, 36% for the second.

Going from `C#CCN1C(=O)/C(=c2\sc3n(c2=O)C2C(NN=3)N(CC)C(=O)N2CC)c2ccccc21` (stereo not given) to `COc1ccc(/C=c2\sc3n(c2=O)C2C(NN=3)N(C)C(=O)N2C)cc1` (stereo not given), the growth rises from 47.5% to 51.2%.

First: Nc1nc(-c2ccccc2)cs1
Second: OCc1c(-c2ccccc2)nc2sccn12
The growth of the first is lower: 102% for the first, 103% for the second.

Compared with `COC(=O)[C@H]1[C@H](OC)[C@@H](OC(=O)/C=C/c2ccncc2)CC2CN3CCc4c([nH]c5cc(OC)ccc45)[C@@H]3C[C@@H]21` (stereo not given in full), `CCC(=O)Oc1cc(/C=C/C(=O)O[C@H]2C[C@H]3CN4CCc5c([nH]c6cc(OC)ccc56)[C@@H]4C[C@@H]3[C@@H](C(=O)OC)[C@@H]2OC)ccc1OC` is lower in growth: 60.8% for the first, 56.9% for the second.

Compared with `COc1cccc(/C=C/C(=O)c2sc(Nc3ccc(O)cc3)nc2C)c1`, `Oc1ccc(N=Cc2ccccc2)cc1` is lower in growth: 96.9% for the first, 79.7% for the second.

First: Nc1ccc(S(=O)(=O)c2ccc(Cl)cc2)cc1
Second: Cc1nn(-c2ccc(Cl)cc2)c(=O)n1CCOc1ccccc1Cl
The growth of the first is higher: 110% for the first, 68.1% for the second.

Compared with `CCOC(=O)C(Cc1ccccc1)n1c(O)c(C=Nc2ccc(C(=O)OCCN(CC)CC)cc2)sc1=O` (stereo not given), `O=C(O)c1ccc(-n2c(=O)c3ccccc3c3ccccc3c2=O)cc1` is higher in growth: 89.4% for the first, 119% for the second.

Going from `CC(C)C(C(=O)CCN(C)C)c1ccc(Cl)cc1` (stereo not given) to `Cc1nc2scc(-c3ccccc3)n2c(=O)c1CCO`, the growth falls from 109% to 93.8%.

First: O=C(CN1CCOCC1)Nc1ccc(-c2nc3ccccc3s2)cc1
Second: Cc1ccc(Cn2c(-c3nonc3N)nc3ccccc32)cc1
The growth of the first is higher: 101% for the first, 87.1% for the second.

Compared with `Cc1ccc(Oc2nc3ccccc3cc2-c2nnc(Cn3c(COc4ccccc4)nc4ccccc43)o2)cc1`, `c1ccc2nc(-c3ccc4ccccc4n3)ccc2c1` is higher in growth: 53.9% for the first, 92.3% for the second.

First: O=C(c1c[nH]c2ccccc12)C(Sc1nc2ccccc2c(=O)[nH]1)c1ccccc1 (stereo not given)
Second: COc1ccc(-c2nc(-c3nc4ccc(F)cc4[nH]3)cc3c2[nH]c2ccccc23)cc1
The growth of the first is higher: 95.9% for the first, 45.8% for the second.

Compared with `C/C(=C\c1csc(C)n1)[C@@H]1C[C@@H]2O[C@]2(C)CCC[C@H](C)[C@H](O)[C@@H](C)C(=O)C(C)(C)[C@@H](O)CC(=O)N1`, `C=C1C(=O)O[C@H]2[C@H](O)[C@@H](C)CCC/C(C)=C/CC[C@@]3(C)O[C@@H]3C[C@@H]12` is higher in growth: 14.8% for the first, 103% for the second.

Going from `O=c1[nH]c(CN2CCN(c3ccccc3F)CC2)nc2sc3c(c12)CCC3` to `CN1CCN(CCCOc2ccc3nc(Nc4ccc(C(F)(F)F)c(Cl)c4)ccc3c2)CC1`, the growth falls from 112% to 41.7%.

First: CCCCCCCCCCCCNC(=S)N/N=C/c1ccc(Cl)c(Cl)c1
Second: CCCCCCOc1ccc(C2(Cl)c3ccccc3N(C)c3ccccc32)cc1
The growth of the first is higher: 99.3% for the first, 41.3% for the second.

Going from `O=C(NNC(=S)Nc1ccccc1)c1ccccn1` to `O=C(Nc1ccc(I)cc1)c1cc([N+](=O)[O-])ccc1O`, the growth rises from 20.1% to 30.3%.

Going from `CN1C(=O)[C@H]2c3c1cccc3[C@@]13NC(=O)O[C@H]1[C@H](CCC3(C)C)C2(C)C` to `COc1ccc(N=C2NN=C(c3ccc(F)cc3)CS2)cc1OC`, the growth rises from 99% to 103%.

`O=S(=O)(NCCCNc1nccc(-c2c(-c3ccc(O)cc3)nc3sccn23)n1)c1ccc(F)cc1` showed a growth of 14.9%.

With `O=C(CCCn1c2c(sc3ccccc32)c(=O)n2nnc(-c3ccccc3)c12)NCCc1cnc[nH]1` the growth was -92.5% (active).
With `FC(F)(F)c1cccc(-n2nnc3cnc(Nc4ccc(N5CCCCC5)cc4)nc32)c1` the growth was -9.56% (active).
`C=C1C(=O)O[C@H]2[C@H]1CC/C(Cn1cc(-c3ccccc3C(F)(F)F)nn1)=C\CC[C@@]1(C)O[C@@H]21` was tested, and the growth was -19% (active).
